Compound activity (PubChem BioAssay)
Sampled rows, rich in hits. Any-hit rate of the full collection: about 21%.
Pf growth 96h – inhibits malaria parasite growth, 96 h | P. falciparum luciferase reporter growth, 96 h | Potency, µM (titrated, usually from 28.7 µM), without a hit: at the top dose activity change, negative = inhibition, usual class: inhibitors | 6.9% of 320,000 active | AID 504834; also: potency is read from the fitted curve at half-maximal effect; % is scaled to controls: 0 for no effect and ±100 for the full control effect
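P. falciparum expressing integrated firefly luciferase, in erythrocytes at 2% hematocrit, 0.05% parasitemia, incubated with compounds 96 h at 37 C, 5% CO2. Growth inhibition read as loss of luminescence; two-generation exposure targets delayed-death apicoplast inhibitors.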
Pf growth 48h – P. falciparum growth inhibition at 48 hours (one generation); P. falciparum luciferase growth in erythrocytes, 48 h; Potency, µM (top dose mostly 28.7 µM), for inactives: top-dose activity change, negative = inhibition, usual class: inhibitors; 5.9% of 310,000 active; also: potency is read from the fitted curve at half-maximal effect; % is scaled to controls: 0 for no effect and ±100 for the full control effect
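Here the parasites carry a stable luciferase gene and grow inside erythrocytes in Albumax-based RPMI medium with compound for one erythrocytic cycle. Activity is scored as loss of luminescent signal.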
HCMV antiviral – human cytomegalovirus inhibition; HFF cells, HCMV-luciferase reporter, 72 h; hits give low values; activity change, negative = inhibition, % at 57.5 µM; 4.5% of 410,000 active; AID 1259415; in the data active = activity change below about -60%; inconclusive = no clear call, values can overlap the other calls; inactive = above about -39%; also: % is scaled to controls: 0 for no effect and ±100 for the full control effect
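Human foreskin fibroblasts infected with luciferase-reporter HCMV at MOI 1 PFU/cell, compounds at two doses. Luciferase measured 72 h post infection; normalized to buffer-only basal and Salinomycin (10uM) controls.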
HCV inhibitor – blocks hepatitis C virus; Huh7.5.1 HCVcc-Cre infection, luciferase reporter, 44 h; Potency, µM (titrated, usually from 41.8 µM), for inactives: top-dose activity change, negative = inhibition, hits mostly inhibitors; 3.4% of 340,000 active; also: potency is read from the fitted curve at half-maximal effect; % is scaled to controls: 0 for no effect and ±100 for the full control effect
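Infectious HCV cell culture screen: compound-treated cells (1,000/well, pre-plated 4 h) are infected with HCVcc-Cre at roughly 0.5 moi and grown 44 h. Infection is quantified by luciferase signal after 15 min substrate incubation at room temperature.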
CHX counter – counter-screen hit for Shiga toxin inhibitors, cycloheximide. cell reporter, cycloheximide protein synthesis inhibition counterscreen. max response, %. AID 2314. 12% of 300,000 active; in the data active = max response mostly above about 13%, no sharp cut-off; inactive = mostly below about 14%; also: read at 38.3 µM for the half of the compounds with a filed dose; 0% is about no effect
Shiga toxin inh – blocks Shiga toxin action in Vero cells; Vero cells, Shiga toxin protein synthesis inhibition reporter; inhibition, % at 38.7 µM; 9.2% of 290,000 active; AID 2315; in the data active = inhibition mostly above about 28%, no sharp cut-off; inactive = mostly below about 43%; also: 0% is about no effect
Starred values were filed as active, the others as inactive; i = inactive; ? = inconclusive; . = no result given. Unless noted, calls follow the shape of the dose curve; as a rule, active = well fitted inhibition curve with a large enough effect; inconclusive = small, poorly fitted or top-dose-only effect, or another doubt; inactive = no such curve, though single readings can be large or run the other way.

SMILES | Pf growth 96h | Pf growth 48h | HCMV antiviral | HCV inhibitor | CHX counter | Shiga toxin inh
Cn1c(CN2CCCC2)nc2cc(NC(=O)COc3ccc(Cl)cc3)ccc21 | . | ? | 5.8 | ? | -3.5 | -1.3
Cc1cc2c(Nc3ccc(C(=O)O)cc3)ncnc2s1 | -59.9% | 8.6% | 28.4 | 14.7% | -0.6 | -5.3
COc1cccc(CN2C(=O)CN(C3CCCCC3)C(=O)C2c2ccc(OC)c(OC)c2)c1 (configuration not stated) | . | . | -6.5 | . | . | .
CCN1C(N(C)CCc2c[nH]c3ccccc23)=N[C@@H](c2cccc(C(F)(F)F)c2)C(C(=O)OC)=C1C | . | . | . | 25.1µM* | . | .
COc1ccc(-n2ncc(S(=O)(=O)c3ccccc3)c2-c2ccc(Cl)cc2)cc1 | ? | 11.7µM* | ? | 10µM* | 11.4 | -3.3
O=C(CCc1ccccc1)Nc1cc2c3c(c1)CCC(=O)N3CCC2 | 46.3% | -9.5% | -99.0* | ? | . | .
Cc1ccc(OCCn2cc(/C=C(\C#N)C(=O)NCC3CCCO3)c3ccccc32)cc1 (configuration not stated) | 92.4% | 10.4µM* | -28.6 | ? | 11.6 | -8.7
Fc1ccc(-n2nnc(-c3nccs3)n2)cc1 | i | 256.0% | 64.3 | -2.9% | 37.9* | 53.5*
CCc1cccc2c(C(=O)C(NC(C)CC)c3ccccc3)c[nH]c12 (configuration not stated) | ? | ? | -21.6 | 11.2µM* | 1.3 | 30.9
COc1ccc(C(=O)NCC2CCCO2)cc1 (configuration not stated) | 27.2% | 59.3% | -16.7 | 3.6% | 35.7* | 53.7*
CC(C)OCCCNC(=O)C(=O)Nc1ccc2nc3n(c(=O)c2c1)CCCCC3 | . | . | 3.9 | . | . | .
CCN(CC)S(=O)(=O)c1cccc(NC(=O)COC(=O)/C=C/c2cccs2)c1 | -9.9% | -22.1% | ? | 9.5% | 1.2 | 17.0
O=C(Nc1cccc(F)c1)c1ccccc1 | 169.4% | 46.6% | -37.7 | 7.4% | 37.5* | 79.3*
CCOc1ccccc1C=C1SC(=S)N(CC)C1=O | . | . | -30.0 | 6.0% | . | .
O=S(=O)(c1ccc2ccccc2c1)N1CCN(CCO)CC1 | 8.0% | -9.1% | 7.0 | -3.5% | -7.1 | 18.9
O=C(CS(=O)(=O)c1ccc2ccccc2c1)N1CCCCCC1 | ? | -5.5% | -32.4 | 17.8% | 44.3* | 51.4*
CCN1C(=O)/C(=C/N(C(C)=O)c2ccccc2)N(c2ccccc2)C1=S | . | 0.0% | 2.8 | -8.1% | -2.4 | -4.6
O=C(O)c1ccc(NC2=C/C(=N/S(=O)(=O)c3ccccc3)c3ccccc3C2=O)cc1 | -22.4% | ? | -101.0* | 6.31µM* | -6.1 | -11.4
CCCc1cc(C(=O)NCC(C)C)no1 | -26.3% | . | 29.5 | 3.6% | 33.2* | 116.8*
Cc1ccc(-n2nnc(-c3cccnc3)n2)cc1 | . | . | 89.4 | -2.2% | . | .
CCC[C@H]1[C@H](NCc2cccs2)CC[C@@]23CCCN2C(=O)CCC[C@@H]13 | . | . | 6.1 | . | . | .
CCOc1cc(N2CCOCC2)c(OCC)cc1NC(=O)C1CC(=O)N(c2ccccc2OCC)C1 (configuration not stated) | ? | -27.8% | -20.8 | ? | . | .
COc1ccc(CCNCC2CCCO2)cc1 (configuration not stated) | 0.0% | 28.5% | 9.9 | 12.5% | 18.4* | 23.7*
CCCCn1c(=NC(=O)c2cc3ccccc3o2)c(C(=O)OCC)cc2c(=O)n3ccccc3nc21 | . | . | 0.5 | . | . | .
COCCN1C=C(C(=O)OC)C(c2cc(Br)c(OC)c(OC)c2)C(C(=O)OC)=C1 | 3.9% | 3.29µM* | 42.3 | -24.8% | 11.7 | 16.6
SMILES | Pf growth 96h | Pf growth 48h | HCMV antiviral | HCV inhibitor | CHX counter | Shiga toxin inh
O=C(CC(=O)c1ccccc1O)c1ccc(F)cc1 | ? | . | 23.5 | 31.6µM* | 48.9* | 70.2*
COc1ccc(CNC(=O)c2ccc(C)o2)cc1 | 32.9% | 27.0% | 81.6 | 5.5% | 12.9* | 19.4
COc1ccc(OC)c(C(=O)c2ccc(C(=O)c3cc(OC)ccc3OC)cc2)c1 | . | 2.8% | 32.2 | ? | -7.3 | -16.7
S=C1NC2(CCCCCC2)NN1c1ccccc1 | . | . | 17.8 | . | . | .
COc1cccc2c(=O)c(C(=O)NCc3cccs3)c[nH]c12 | 3.4% | 31.3% | 37.8 | 5.4% | 53.0* | 76.5*
CC1CCCCN1C(=S)NC(=O)c1ccco1 (configuration not stated) | -21.6% | -12.2% | 29.1 | 10.0% | . | .
O=C(Nc1ccc2nc(-c3ccc(Br)o3)[nH]c2c1)c1ccco1 | . | ? | 11.0 | -19.8% | 23.5* | 74.0*
O=c1c2c(nc3c(-c4ccc(Cl)cc4)c[nH]n13)CCC2 | -12.8% | 10.4µM* | -76.6* | ? | -0.8 | 12.8
COc1ccc(NC(=O)COC(=O)CCC2CCCCC2)cc1 | . | . | -25.1 | 0.2% | . | .
COc1ccc(C(=O)NNC(=O)C(NC(=O)c2ccccc2NC(=O)c2ccco2)C(C)C)cc1 (configuration not stated) | 2.0% | -3.7% | -38.5 | 4.4% | -3.0 | 12.2
Cc1nc2scc(C)n2c(=O)c1S(=O)(=O)N1CCN(c2ccc([N+](=O)[O-])cc2)CC1 | ? | 8.7% | 20.7 | 13.2% | -5.4 | 6.3
CC1(C)Cc2ccccc2C(NNC(=O)c2cccnc2)=N1 | ? | 11.3% | -91.7* | 20.6% | -3.4 | -6.5
CCCCn1c(N)c(N(CC(C)C)C(=O)C2CCCN(C(=O)c3ccc(Cl)cc3)C2)c(=O)[nH]c1=O (configuration not stated) | ? | ? | 11.3 | 4.9% | . | .
CCOC(=O)N1CCC(NC(=O)c2cc(S(=O)(=O)N3CCCCC3)ccc2F)CC1 | ? | ? | -2.0 | -6.2% | 8.2 | -10.2
OC(c1ccco1)c1nc(-c2ccc(F)c(Cl)c2)cs1 (configuration not stated) | . | . | -64.7* | . | . | .
CN(C)c1ccc(/C=C/c2nc3ccccc3s2)cc1 | ? | 67.9% | -92.2* | -8.3% | -3.6 | 12.1
Cc1cn(C2CC3OCC(NC(=O)C(Cc4ccccc4)NC(=O)OC(C)(C)C)C3O2)c(=O)[nH]c1=O (configuration not stated) | . | . | . | . | 11.2 | 4.5
CCCCc1cc(=O)oc2cc(C)c(CN3CCCC3)c(O)c12 | 104.7% | 4.15µM* | 1.2 | ? | -2.1 | 16.6
Cc1ccc(-n2nnc(-c3nccn3C)n2)cc1 | -12.8% | -14.2% | 71.4 | 9.0% | 10.8* | 6.9
COc1ccc(Nc2ncnc3sccc23)c(OC)c1 | 6.7% | 3.8% | -20.3 | -20.6% | 9.0 | 18.5
COCCn1c(SCC(=O)Nc2ccc3[nH]c(=O)[nH]c3c2)nc2ccccc21 | . | . | -14.0 | 7.9% | . | .
CCc1cc2ccc(C)cc2nc1SCC(=O)N1CCN(C(=O)c2ccco2)CC1 | 63.0% | ? | ? | ? | 2.1 | 3.9
CC(C)Oc1ccc(C(=O)NCc2ccco2)cc1 | 57.6% | ? | 31.9 | -6.2% | 29.1* | 38.1*
COC(=O)c1cccc(Nc2ncnc3sccc23)c1 | 68.5% | 12.6% | -4.5 | ? | 11.8 | 33.5
CCCCSc1nsc(NC(C)=O)n1 | ? | 71.3% | 46.0 | 0.8% | 43.1* | 171.4*
Cc1ccc(/C=C/c2nc3ccccc3c(=O)[nH]2)cc1 | 16.7% | -13.4% | 46.8 | 11.8% | 54.4* | 71.1*
NC(=O)[C@@H]1CCCN1C(=O)c1ccc2nc(Cc3ccccc3F)oc2c1 | -25.5% | 10.6% | 13.9 | 8.6% | 8.2 | 16.3
CCOc1ccc2nc(N3CCOCC3)nc(C)c2c1 | 9.4% | 170.7% | 129.6 | -15.5% | 53.0* | 99.3*
CC(=O)[C@@]1(O)CC[C@H]2[C@@H]3C[C@H](C)C4=CC(=O)CC[C@]4(C)[C@H]3CC[C@@]21C | ? | ? | ? | ? | -3.4 | 5.9
